In PubChem BioAssay (NCI):
Where “and” joins values, the source holds several entries; their conditions need not be identical. Equal entries are not always repeated. The panel holds about 83,000 compounds, 20% with a hit somewhere; the sample as a whole holds those more often.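 How to read the values: 0–100, growth inhibition (40 = 60% inhibited); 0, no net growth; -100 to 0, cell death (-40 = 40% of starting cells died; -100 = all dead).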 Values without a mark were called inactive.

These compounds were tested on CAKI-1 renal (assay: NCI-60 one-dose screen, 48 h (100 = growth as untreated, 0 = no growth, -100 = all killed)). Conditions: 10 µM.
Protocol: Growth inhibition of the CAKI-1 human tumor cell line is measured as a screen for anti-cancer activity. Cells are grown in 96 well plates and exposed to the test compound for 48 hours. Compounds are tested at a single concentration, which is 10^-5 M for most compounds. The reported endpoint is percent growth (GI% or GIPRCNT), where numbers from 0 - 100% represent growth inhibition, and numbers from -100% - 0 represent cell death. For example, a value of 40 represents 60% growth inhibition. A value of 0 means no net growth occurred over the course of the experiment. A value of -40 indicates 40% of cells at the beginning of the experiment died by the end of the experiment. A value of -100 means all cells are dead at the end of the experiment.
NCI-60 Human Tumor Cell Lines Screen was performed using the standard one-dose NCI protocol, which is described in more detail at https://dtp.cancer.gov/discovery_development/nci-60/default.htm.
Compounds with GIPRCNT values below 10 were considered active. Activity score was based on GIPRCNT using the following formula: […]
Score is 0 for GIPRCNT values of 100 or above, 50 for GIPRCNT values of 0, and 100 for GIPRCNT values of -100.
`O=c1ccn2c(n1)OC1CC2OC1COC(c1ccccc1)(c1ccccc1)c1ccccc1` (stereo not given) gave a growth of 102%.

Same assay, conditions: 10 µM unless noted
Compound `O=COCCCc1ccccc1` has a growth of 106%. For `CNc1ccc(Cl)cc1S(=O)(=O)c1ccccc1[N+](=O)[O-]`, the growth was 84.6% and 41.1%. `COc1ccc(CCN=Cc2ccc(Cl)cc2)cc1OC` was tested, and the growth was 101%. Work on `COCCNC(C)=O` yielded a growth of 98.5%. With `Nc1[nH][nH]c(=O)c1N=Nc1ccccc1` the growth was 104%. `COc1ccc(/C=N/Nc2nc3ccccc3s2)cc1` showed a growth of 79.9%. For `C/C=C(/C(=O)NC(N)=O)C(C)C`, the growth was 104%. In the case of `NC1=NC(c2ccccc2)N=C(Nc2ccccc2)N1` (stereo not given), the growth was 74.2% and 93.8%. `C/C=C/C(=O)OCCCCCCCCCCCC` gave a growth of 101%. In the case of `CC(C)(C(=O)c1cccnc1)c1cccnc1`, the growth was 98.5% and 109%. In the case of `CC1=CC(=O)c2cccc(NC3=NCCO3)c21`, the growth was 94.2%. In the case of `Cc1cc(NC(=O)NC(=O)c2ccccc2N(C)C)ccc1Oc1ncc(Br)cn1`, the growth was 25.9% and 38.2%. In the case of `Nc1ccc(O)c(C(=O)O)c1`, the growth was 107% and 102% and 99.8%. With `CCOP(C)(=O)/C(Cc1ccc(OC)c(OC)c1)=N\O` (stereo not given) the growth was 103%. `CCCCCCC(C)CC1=C(O)c2ccccc2C(=O)C1=O` (stereo not given) showed a growth of 39.7%. With `Cc1nc(Nc2ccc(Cl)cc2)c2cnn(-c3ccccc3)c2n1` the growth was 96.3%. For `O=S(=O)(O)c1ccc2cc(O)ccc2c1`, the growth was 99.5%. With `Cn1c(-c2ccccc2)cc(=O)cc1-c1ccccc1` the growth was 83.6%. For `CC1(C)CC(=O)NC1=O`, the growth was 93.5%. For `O=C(Nc1ccccc1)OCC(CN1CCCCC1)OC(=O)Nc1ccccc1` (stereo not given), the growth was 71.6% and 86%. Work on `CCc1ccccc1-n1[nH]c(C)c(C=N)c1=O` yielded a growth of 97.3%. For `COc1ccc2oc3cc(NCCN(C)C)ccc3c(=O)c2c1`, the growth was 77.2% and 63.5%. `CCC(C)NC(=O)c1ccccc1C` (stereo not given) gave a growth of 95.3%. With `CC1CCC(=O)N1c1ccc(N)cc1` (stereo not given) the growth was 102%. In the case of `CCCCOC1NC(=O)NC(=O)C1(F)C(=O)OCC` (stereo not given), the growth was 45.3% and 62.3%. For `CC1OS(=O)OC1C` (stereo not given), the growth was 96.7% and 89.1%. With `CC1=CC(=O)C=CC1=Nc1ccc(N(C)C)cc1` the growth was 87.1% and 67.3%. For `O=C(NC(CSSCC(NC(=O)OCc1ccccc1)C(=O)O)C(=O)O)OCc1ccccc1` (stereo not given), the growth was 72.1% and 99.3%. For `COc1ccc(CCn2cnn3c(=O)c4ccccc4nc3c2=O)cc1OC`, the growth was 111% and 97.8%. `COc1cc(C2c3cc4c(cc3C(OC(=O)C[n+]3ccccc3)C3COC(=O)C23)OCO4)cc(OC)c1OC` (stereo not given) gave a growth of 18.1%. Work on `NC(=O)Cc1nc(O)cc(=O)[nH]1` yielded a growth of 99.2%. Compound `COC(=O)c1cc(C(=O)OC)cc([N+](=O)[O-])c1` has a growth of 109%. `COc1cc2c(cc1O)C(=O)CCCC2` showed a growth of 73.3%. Work on `COc1ccc(CCO)cc1` yielded a growth of 102%. `CC(=O)Nc1ccc2oc(=O)ccc2c1` was tested, and the growth was 88.1%. For `Cc1cc(Cl)nc(Nc2ccccc2)n1`, the growth was 78.7%. `CN(C)CC(CN(C)C)C(O)c1ccccc1` (stereo not given) was tested, and the growth was 98.2%. Compound `CCN(C)c1ccccc1` has a growth of 90.8%.

Same assay, conditions: 100 µM
Work on `O=c1ccn2c(n1)OC1CC2OC1COC(c1ccccc1)(c1ccccc1)c1ccccc1` (stereo not given) yielded a growth of 65.7%.
